Reference: PubChem BioAssay AID1159580 (chemical genetic matrix, 2015)
Values joined by “and” are separate entries in the source; they are usually repeats but may differ in a detail not shown here. Equal entries are not always repeated. Screen size: about 5,500 compounds; about 2,000 (36%) were called active. Roughly 18% stayed inconclusive and do not appear here. Cut-off read from the data, not from the text of the source: active = normalized growth mostly below about 0.91 (no sharp cut-off); inconclusive = no clear call, values can overlap the other calls; inactive = mostly above about 0.92. Some of the results follow.

Test: chemical genetic growth profiling, strain panel (AID 1159580);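 note: tested at 20 µM; growth read once vehicle control cultures reached saturation at 30 °C; 1 = growth at the plate median or of vehicle wells; lower values mean less growth of the strain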
Details: S. cerevisiae deletion strains, growth OD

Measured: normalized growth

COC1=CC(C)[C@@H]2C[C@H]3OC(=O)C[C@H]4C(C)=C(OC)C(=O)C([C@@]34C)[C@@]2(C)C1=O (some centres undefined)
inactive: locus YAL021C, strain ccr4, active compounds read low 0.997 | locus YAL026C, strain drs2, active compounds read low 0.979 | locus YAL030W, strain snc1, active compounds read low 0.988 | locus YBL061C, strain skt5, active compounds read low 0.987 | locus YBR009C, strain hhf1, active compounds read low 0.962 | locus YBR021W, strain FUR4, active compounds read low 0.994 | locus YBR023C, strain chs3, active compounds read low 0.978 | locus YBR171W, strain sec66, active compounds read low 0.977 | locus YBR229C, strain ROT2, active compounds read low 1.01 | locus YBR231C, strain swc5, active compounds read low 0.988 | locus YBR279W, strain paf1, active compounds read low 0.985 | locus YCL011C, strain gbp2, active compounds read low 0.977 | locus YCL016C, strain dcc1, active compounds read low 0.981 | locus YCL029C, strain bik1, active compounds read low 1.02 | locus YCL061C, strain MRC1, active compounds read low 0.99 | locus YCL069W, strain vba3, active compounds read low 0.981 | locus YCR088W, strain abp1, active compounds read low 0.978 | locus YDL005C, strain med2, active compounds read low 0.975 | locus YDL035C, strain GPR1, active compounds read low 1.01 | locus YDL040C, strain nat1, active compounds read low 0.981 | locus YDL074C, strain BRE1, active compounds read low 1.03 | locus YDL101C, strain DUN1, active compounds read low 1.01 | locus YDL185W, strain tfp1, active compounds read low 1.02 | locus YDL192W, strain arf1, active compounds read low 1.02 | locus YDR001C, strain nth1, active compounds read low 0.976 | locus YDR069C, strain doa4, active compounds read low 0.984 | locus YDR101C, strain arx1, active compounds read low 1.02 | locus YDR137W, strain rgp1, active compounds read low 1 | locus YDR159W, strain sac3, active compounds read low 0.988 | locus YDR162C, strain NBP2, active compounds read low 1.03 | locus YDR195W, strain ref2 0.966 | locus YDR297W, strain sur2, active compounds read low 0.978 | locus YDR318W, strain mcm21, active compounds read low 1 | locus YDR334W, strain swr1, active compounds read low 0.971 | locus YDR335W, strain msn5, active compounds read low 0.986 | locus YDR388W, active compounds read low 1 | locus YDR392W, strain spt3, active compounds read low 0.88 | locus YDR502C, strain sam2, active compounds read low 1.01 | locus YEL003W, strain gim4, active compounds read low 0.975 | locus YEL037C, strain rad23, active compounds read low 0.972 | locus YEL061C, strain CIN8 (second series), active compounds read low 0.965 | locus YEL061C, strain CIN8, active compounds read low 1.01 | locus YER015W, strain faa2, active compounds read low 0.983 | locus YER016W, strain bim1, active compounds read low 0.973 | locus YER110C, active compounds read low 1.01 | locus YER111C, strain swi4, active compounds read low 0.972 | locus YER155C, strain BEM2 (second series), active compounds read low 0.978 | locus YER155C, strain BEM2, active compounds read low 1 | locus YER167W, strain BCK2, active compounds read low 1.01 | locus YFR010W, strain ubp6, active compounds read low 0.98 | locus YGL078C, strain dbp3, active compounds read low 1.02 | locus YGL086W, strain mad1, active compounds read low 1.02 | locus YGL167C, strain pmr1, active compounds read low 0.968 | locus YGL173C, strain kem1, active compounds read low 0.973 | locus YGL227W, strain vid30, active compounds read low 0.968 | locus YGL240W, strain doc1, active compounds read low 0.972 | locus YGL248W, strain PDE1, active compounds read low 1.03 | locus YGL253W, strain hxk2, active compounds read low 0.983 | locus YGR078C, strain PAC10, active compounds read low 1.04 | locus YGR135W, strain pre9, active compounds read low 1.02 | locus YGR229C, strain SMI1, active compounds read low 1.03 | locus YGR252W, strain gcn5, active compounds read low 1.04 | locus YHR013C, strain ard1, active compounds read low 0.926 | locus YHR027C, strain rpn1, active compounds read low 0.989 | locus YHR030C, strain SLT2, active compounds read low 1.01 and 1.04 | locus YHR079C, strain IRE1 (second series), active compounds read low 1.01 | locus YHR079C, strain IRE1, active compounds read low 1.01 | locus YHR094C, strain hxt1, active compounds read low 1.03 | locus YHR129C, strain ARP1, active compounds read low 1.01 | locus YHR142W, strain chs7, active compounds read low 0.981 | locus YHR200W, strain rpn10, active compounds read low 1.01 | locus YIL066C, strain RNR3, active compounds read low 1.02 | locus YIL073C, strain SPO22, active compounds read low 1.06 | locus YIL125W, strain kgd1, active compounds read low 1.01 | locus YIR030C, strain dcg1, active compounds read low 1.02 | locus YJL092W, strain hpr5, active compounds read low 0.975 | locus YJL095W, strain BCK1 (second series), active compounds read low 0.98 | locus YJL095W, strain BCK1, active compounds read low 1.05 and 1.02 | locus YJL115W, strain asf1, active compounds read low 0.978 | locus YJL129C, strain trk1, active compounds read low 0.971 | locus YJL134W, strain LCB3, active compounds read low 1.01 | locus YJL154C, strain vps35, active compounds read low 0.975 | locus YJL164C, strain tpk1, active compounds read low 0.989 | locus YJL166W, strain qcr8, active compounds read low 0.987 | locus YJL168C, strain set2, active compounds read low 1.01 | locus YJL187C, strain SWE1 (second series), active compounds read low 1.03 | locus YJL187C, strain SWE1, active compounds read low 0.993 | locus YJR043C, strain POL32, active compounds read low 1 | locus YJR066W, strain TOR1, active compounds read low 0.993
